Measured values taken from PubChem BioAssay (NCI).
This is part of a sample that, as a whole, favours compounds with a hit. Of some 83,000 tested, about 20% had one in any assay.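 Cells were grown in 96-well plates and exposed to the test compound at a single concentration for 48 hours; results are reported as percent growth, with values below 10 considered active.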 A number with no mark means an inactive call. Calls of active or inactive are those of the source.

Assays:
Assay in all cases: NCI-60 one-dose screen, 48 h (100 = growth as untreated, 0 = no growth, -100 = all killed)
Conditions in all cases: 10 µM unless noted
[1] = system: DU-145 prostate
[2] = system: K-562 leukemia
[3] = system: MALME-3M melanoma
[4] = system: MDA-MB-231 breast
[5] = system: RXF 393 renal
[6] = system: SF-268 CNS
[7] = system: SF-295 CNS
[8] = system: SF-539 CNS
[9] = system: UACC-257 melanoma
[10] = system: M14 melanoma
[11] = system: HCT-15 colon
[12] = system: HT29 colon
[13] = system: SNB-19 CNS
[14] = system: U251 CNS
[15] = system: PC-3 prostate
[16] = system: SK-MEL-5 melanoma
[17] = system: UACC-62 melanoma
[18] = system: LOX IMVI melanoma
[19] = system: SK-MEL-28 melanoma
[20] = system: SNB-75 CNS

SMILES | growth [1] | growth [2] | growth [3] | growth [4] | growth [5] | growth [6] | growth [7] | growth [8] | growth [9] | growth [10] | growth [11] | growth [12] | growth [13] | growth [14] | growth [15] | growth [16] | growth [17] | growth [18] | growth [19] | growth [20]
COC(=O)/C=C/C(=O)c1cc(C)cc(C)c1O | 103% | 103% | 95.7% | 114% | 116% | 95.9% | 93.5% | 99.5% | 99.8% | 102% | 100% | 99.7% | 108% | 108% | 102% | 104% | 106% | 98.1% | 102% | –
Nc1nc(Cl)cc(NCc2ccc(CNc3cc(Cl)nc(N)n3)cc2)n1 | 96.4% | 47.8% | 182% | 83.1% | 90.9% | 98.2% | 105% | 87.3% | 96% | 133% | 100% | 110% | 100% | 98.6% | 109% | 58.4% | 98.3% | 79.5% | 120% | –
COc1ccc(-c2cc(-c3nnc(SC/C(=N\O)c4ccccc4)n3-c3ccccc3)c3ccccc3n2)cc1 | 111% | 113% | 100% | 103% | 117% | 102% | 104% | 102% | 104% | 116% | 107% | 99.5% | 105% | 101% | 93.6% | 108% | 97.6% | 95.7% | 113% | –
c1ccc([Se]CCCN2CCN(CCC[Se]c3ccccc3)CC2)cc1 | 109% | 129% | 123% | 98.8% | 44.6% | 109% | -58.4% (active) | 112% | 104% | 90.3% | 90.9% | 96.3% | 119% | 101% | 102% | 101% | 92.3% | 91.6% | 111% | –
COc1cc(NC(=O)C#Cc2ccccc2)c(OC)cc1Cl | 83.6% | 20.6% | 61.4% | 26.6% | 83.5% | 39.8% | 75.1% | 66.6% | 89.2% | 49.8% | 20.6% | 29.3% | 40.7% | 39.5% | 38.1% | 30.1% | 36.8% | 17.2% | 84.2% | –
O=C(Nc1ccc(-n2cc(-c3ccncc3)c(-c3ccc(O)c(Cl)c3)n2)cc1)c1ccc(Cl)c(C(F)(F)F)c1 | 35.3% | 5.88% (active) | 25% | -29.1% (active) | -81.6% (active) | 38% | -2.61% (active) | 2.46% (active) | 60.9% | -16.2% (active) | 7.89% (active) | -33.9% (active) | 40.2% | 15.7% | 14.4% | -46.7% (active) | 71.2% | -47.6% (active) | 44.3% | –
CN[C@@H](CCCNC(N)=NC/C=C(/C)CCC=C(C)C)C(=O)N(C)[C@@H](CCCNC(N)=NCC=C(C)C)C(=O)N[C@H](C)[C@H](OS(=O)(=O)O)c1ccc(OS(=O)(=O)O)c(COS(=O)(=O)O)c1 | 108% | 110% | 117% | 95.5% | 102% | 101% | 112% | 104% | 92.5% | 105% | 113% | 86.2% | – | 98.4% | 89.5% | 99.6% | 93.8% | 99.7% | 107% | 98.6%
COc1ccc(-c2[nH]c3ccccc3c2/C=C(\C#N)S(=O)(=O)c2ccccc2)cc1 | 12.3% | 33.8% | 73.6% | 31.5% | -12.2% (active) | 45.1% | -11.5% (active) | -30.7% (active) | 73.2% | 20.2% | 24.6% | 12.6% | – | 24.2% | 30.9% | 12.5% | 22.6% | 28.5% | 54.2% | 33.1%
